Tau fibril ThT – tau fibrillization inhibition (ThT binding); actives 2.1% (n = 270,000); recombinant tau K18 P301L, heparin-induced fibrillization, ThT fluorescence; Potency, µM (titrated, usually from 57.4 µM), for inactives: at the top dose activity, negative = inhibition, usual class: inhibitors; P10636; also: potency is read from the fitted curve at half-maximal effect; nearly all actives have a fitted effect of over 55% in size
Target sequence (P10636 561-689 P618L limits assumed): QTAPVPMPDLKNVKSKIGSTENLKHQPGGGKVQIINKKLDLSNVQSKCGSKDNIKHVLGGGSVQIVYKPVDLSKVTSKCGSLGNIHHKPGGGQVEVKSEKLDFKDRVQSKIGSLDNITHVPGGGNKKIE
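Heparin-induced fibrillization of the P301L-mutant K18 repeat-domain fragment of human tau was followed by ThT binding in quantitative high-throughput format.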
Tau fibril FP – blocks human tau fibril formation measured by polarization; actives 0.39% (n = 280,000); Potency, µM (doses to about 57.7 µM), for the others: at the highest dose activity, negative = inhibition, most hits filed as inhibitors; P10636; AID 1468; K18 P301L tau heparin fibrillization, Alexa594 FP, 6 h; also: potency is read from the fitted curve at half-maximal effect; nearly all actives have a fitted effect of over 55% in size
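Heparin (20 uM) drove fibril formation of recombinant tau K18 P301L, 15 uM unlabeled with 0.24 uM Alexa 594 label, for 6 hr at 37 C in 100 mM sodium acetate pH 7. Fluorescence polarization (555/632 nm) read 1 hr after 30 uM ThT.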
PNC inhibitor – perinucleolar compartment assembly inhibition | PC3M PTB-GFP, PNC prevalence imaging, 16 h; stronger effect = lower value | activity change (PNC), negative = inhibition, % at 10 µM | actives 3.1% (n = 140,000);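 active = readout at or below -70, meaning at least 70% loss of cells showing the perinucleolar compartment, a nuclear body marking cancer cells; inconclusive = readout between -30 and a set limit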;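 also: plate controls were DMSO wells for no effect and camptothecin positive control wells for full effect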
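PC3M cells stably expressing PTB-GFP, 750–1000 cells/well, treated 16 h at 37 °C with compound (23 nl of library stock), in duplicate. After paraformaldehyde fixation and Hoechst stain, imaged at 20x; PNC prevalence scored by image analysis.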
Tau fluor counter – counter-screen for tau fibril formation inhibitors | tau K18 P301L (four-repeat tau fragment) Alexa594 fluorescence, heparin fibrillization | Potency, µM (titrated, usually from 57.7 µM), for inactives: top-dose activity change, negative = decrease | actives 0.93% (n = 280,000); also: potency is read from the fitted curve at half-maximal effect; nearly all actives have a fitted effect of over 55% in size
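Human K18 P301L tau (15 uM unlabeled plus 0.24 uM Alexa 594-labeled, final) in 100 mM sodium acetate pH 7 was mixed with compound and 20 uM heparin and incubated 6 hr at 37 C.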
NPSR antag – blocks cAMP signaling of the human neuropeptide S receptor; Q6W5P4; CHO-NPSR cells, cAMP TR-FRET, antagonist mode; Potency, µM (titrated, usually from 38.3 µM), for inactives: at the highest dose activity change, negative = inhibition, usual class: inhibitors; actives 1% (n = 220,000); also: potency is read from the fitted curve at half-maximal effect; nearly all actives have a fitted effect of over 50% in size
Target sequence (Q6W5P4 whole entry, looked up): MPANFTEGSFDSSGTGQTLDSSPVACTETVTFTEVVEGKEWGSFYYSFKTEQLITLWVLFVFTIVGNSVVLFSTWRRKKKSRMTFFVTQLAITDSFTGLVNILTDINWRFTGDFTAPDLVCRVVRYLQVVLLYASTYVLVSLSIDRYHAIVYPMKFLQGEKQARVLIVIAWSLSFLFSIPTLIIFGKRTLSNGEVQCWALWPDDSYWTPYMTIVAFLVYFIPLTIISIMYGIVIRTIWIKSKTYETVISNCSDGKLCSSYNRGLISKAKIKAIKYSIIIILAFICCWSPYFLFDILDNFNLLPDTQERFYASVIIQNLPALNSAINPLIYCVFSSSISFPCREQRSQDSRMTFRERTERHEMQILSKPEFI
KDM4E inh – blocks human JMJD2E demethylase activity. Potency, µM (doses to about 57.1 µM), for the others: top-dose activity change, negative = inhibition, usual class: inhibitors. JMJD2E catalytic domain, FDH-coupled NADH fluorescence (FDH is formaldehyde dehydrogenase). B2RXH2. actives 1.6% (n = 230,000); active = well fitted inhibition curve with a large enough effect, not every such curve was filed as active; inconclusive = small, poorly fitted or top-dose-only effect, or another doubt; inactive = no such curve, though single readings can be large or run the other way;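 also: potency is read from the fitted curve at half-maximal effect; 0% = wells with enzyme and -100% = buffer wells without enzyme; nearly all actives have a fitted effect of over 50% in size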
An asterisk follows results filed as active; ? = inconclusive; · = no result given; [ ] = another dose, or the depositor's remark. A selection: hits, their analogues and other compounds. The true share with any hit is near 5.1%. Unless noted, calls follow the shape of the dose curve; as a rule, active = well fitted curve in the direction sought with a large enough effect; inconclusive = small, poorly fitted or top-dose-only effect, or another doubt; inactive = no such curve, though single readings can be large; an effect the other way counts as inactive or inconclusive. Unless noted, % is scaled to controls: 0 for no effect and ±100 for the full control effect.

SMILES	Tau fibril ThT	Tau fibril FP	PNC inhibitor	Tau fluor counter	NPSR antag	KDM4E inh
Cc1ccc(O)c(-c2n[nH]c3c2C(c2ccccc2F)N(Cc2ccco2)C3=O)c1 (centres undefined)	?	-8.9%	·	?	·	·
NC(=O)c1cccc2ccccc12	2.0%	9.0%	·	6.1%	7.7%	-7.0%
Cc1ccc(N=c2ssnc2Cl)cc1	14.1µM*	?	?	-25.1%	-8.3%[46.1 µM]	11.2µM*
Cc1ccc2[nH]c(C)c(CC(=O)O)c2c1	?	2.6%	2.2	-18.3%	-6.5%[46.1 µM]	22.4µM*
COc1ccc(CCC(=O)NCc2nc3cccnc3n2Cc2ccc(F)cc2)cc1	3.8%	5.2%	·	-5.7%	·	·
COc1ccc2c(c1)-c1nc(N)sc1CC2	31.6µM*	?	·	?	-0.4%	?
COc1ccc(/C=N/Nc2nc3ccccc3s2)cc1O	12.6µM*	9.0%	·	12.6µM*[quencher]	-26.4%	-29.5%
COc1ccc(/C=N/Nc2ncnc3sc(C)c(C)c23)cc1	?	?	?	?	1.0%	-9.5%
NC(=O)c1ccsc1N	20µM*	31.6µM*	·	-24.9%	-1.9%	-7.9%
CCCSc1ncc(Cl)c(C(=O)N(Cc2ccc(N(C)C)cc2)C2CCS(=O)(=O)C2)n1 (centres undefined)	?	-6.3%	·	?	·	·
Cc1ccc2c(c1)c1c(c(=O)n(Cc3ccccc3)c(=O)n1CC(=O)NCc1ccccc1Cl)n2C	-8.3%	-4.1%	·	-12.8%	·	·
Cc1cccc(C2CN(C)CCc3c2cc(O)c(O)c3Cl)c1 (centres undefined)	?	-6.6%	·	-22.9%	-11.5%[46.1 µM]	12.6µM*
OCCNc1nc(Nc2ccccc2)nc2ccccc12	-8.8%	4.2%	-118.9*	-7.2%	22.7%	9.0%
CCOc1ccc2noc3c2c1C(=O)c1ccccc1-3	?	?	?	?	0.9%[46.1 µM]	?
Cc1[nH]n(-c2ccc([N+](=O)[O-])cc2)c(=O)c1C=NCCc1ccc(S(N)(=O)=O)cc1	-17.6%	-14.3%	·	-5.2%	-10.2%	-5.4%
COc1cc(C2N(c3ccccc3)CCN2c2ccccc2)ccc1OC(C)=O	-5.9%	1.9%	?	-2.1%	-10.8%[46.1 µM]	-4.4%
COC(=O)c1cccc(-n2c(CCC(=O)O)ccc2-c2ccc(OC)cc2)c1	?	1.3%	·	-12.5%	·	·
CCc1ccccc1NC(=O)Cn1c(=O)n(CC(=O)NCCc2ccccc2)c(=O)c2ccccc21	11.7%	-11.9%	·	7.0%	·	·
Cc1[nH]c2ccccc2c1/C=C/c1nc2ccccc2c(=O)n1CCO	?	17.4%	·	10µM*[quencher]	-20.2%	?
CC(=O)Nc1cccc(NC(C)=O)n1	5.9%	7.0%	-118.9*	0.4%	-15.8%	-10.1%
Cc1cc(C)cc(NS(=O)(=O)c2ccc3[nH]cc(C(=O)N4CCCCCC4)c(=O)c3c2)c1	0.1%	-6.0%	·	-13.6%	·	·
CCN(CC)CCNS(=O)(=O)c1ccc(Cl)cc1	-8.0%	-7.8%	?	0.3%	10.4%[46.1 µM]	-0.5%
N#C/C(=C(/O)COC(=O)CSc1ccc2ccccc2c1)c1nc2ccccc2[nH]1	-15.2%	-1.7%	-80.4*	?	3.2%	?
O=C(/N=C1\NC(=O)C(F)(C(F)(F)F)S1)NC1CCCCC1 (centres undefined)	25.1µM*	?	16.7	-15.6%	-15.4%[46.1 µM]	-4.8%
O=C(NCc1cccnc1)C1c2ccccc2C(=O)N1C1CCCC1 (centres undefined)	-7.1%	2.7%	-108.4*	-1.0%	-3.9%[46.1 µM]	6.5%
O=C(CSc1nnc(Cc2ccc(Cl)cc2)o1)Nc1ccccc1	-4.0%	-14.9%	·	-24.1%	6.1%	5.2%
CCCCOC(=O)c1ccc(NS(=O)(=O)c2c(C)nc3scc(C)n3c2=O)cc1	-0.1%	-8.3%	·	-27.5%	·	·

Assay outcomes: PubChem BioAssay, National Center for Advancing Translational Sciences (NCATS)
